Results on 111 compounds are retold here after ChEMBL document CHEMBL4513216, “Probing the Open Global Health Chemical Diversity Library for Multistage-Active Starting Points for Next-Generation Antimalarials” (ACS Infect Dis, 2020).

The campaign covered roughly 69,000 compounds. About 8,600 (12%) showed an effect of 50% or more. The entries come from a sample that favours strong results as a whole.

The test system of the experiment is Plasmodium berghei. The experiment can be described thus: Screen against P. berghei liver stage (PbLuc), transformed with Luciferase, at 10uM. The format is functional, HepG2. The settings on record: tested at 10 uM.
As for `Cc1ncc(-c2ccnc(SCCN)n2)c(-c2ccco2)n1`, the INHIBITION was 42.6%.
Then `N#Cc1ccc(S(=O)(=O)N2CSCC2C(=O)NCC(F)(F)F)cc1` (stereo unspecified), with -13.5%; and `OC1CCCN(Cc2ccc(F)c3cccnc23)C1` (stereo unspecified), with 54.4%.
On to `O=C(c1ccccc1)N1CCO[C@@H]2CN(c3ncccn3)C[C@@H]2C1`, for which the INHIBITION is 48.2%.
For the compound `CCC1CN(CC(=O)NCCOC)CCO1` (stereo unspecified), the INHIBITION was determined as -22.3%.
Then `c1ncn(CC2CN(CCCOc3ccc4c(c3)OCO4)CCO2)n1` (stereo unspecified), with 36.1%.
Then `O=C(Nc1ccc(F)c(F)c1)N1CCC2(CCC(=O)N(C3CC3)C2)CC1`, with 36%; and `N#CCCN(Cc1cccnc1)C(=O)c1ccc(OCC2CC2)cc1`, with -92.2%; and `O=C(Nc1cccnc1)c1nn(C2CCS(=O)(=O)C2)c2c1CCCC2` (stereo unspecified), with 36.6%.
Then `COc1ccc(OC)c(-c2nc(CN(C)Cc3nonc3C)c(C)o2)c1`, with -28%; and `CCOCC1CN(C(=O)c2cccnc2)Cc2cnn(C)c21` (stereo unspecified), with -2.35%; and `Cc1nc(N(C)CCCc2nccn2C)c2nc(C)oc2n1`, with -26.7%.
On to `Cc1cc(C)n(CCN2CCN(C(=O)c3ccc(Br)o3)CC2)n1`, for which the INHIBITION was -13.3%.
Then `O=C1NCC2(CCCN(C(=O)c3c[nH]nc3-c3cccs3)C2)O1` (stereo unspecified), with 6.29%; and `CN1CCCC1CNC(=O)CCOc1ccc(Br)cc1` (stereo unspecified), with 22.983%; and `O=C(NC1CCCC1)[C@H]1CC[C@@H]2[C@@H](CCN2c2ncc(F)cn2)O1`, with -9.54%.
Then `CC(=O)N1Cc2ccccc2OC2(CCN(C(=O)C3CC3)CC2)C1`, with 37.8%.
With `COCC1CCN(c2ccnc3ccsc23)C1` (stereo unspecified), the INHIBITION is listed as 79.5%.
As to `O=C(NCc1ccccc1)N1CCC2(CC(=O)N(c3ccccc3)C2)C1` (stereo unspecified), the INHIBITION is on record as -14.7%.
Then `Cc1ccc(CN2CC[C@H]3C[C@@H](c4nc(C5CC5)cs4)O[C@@H]3C2)o1`, with 63.5%.
For the compound `c1cncc(-c2noc(CNC3CCCN(c4cccnn4)C3)n2)c1` (stereo unspecified), the INHIBITION came out at 8.66%.
As to `CC(C)c1cc(O)nc(C2CCCN2C(=O)C(C)(C)C)n1` (stereo unspecified), the INHIBITION was 23.2%.
Then `Cc1cccc(CN2C[C@@H]3CN(C(=O)NC(C)C)C[C@@H]3C2=O)n1`, with -31.9%; and `O=C(c1ccn(COc2ccc(F)cc2)n1)N1CCCCCC1`, with -24.6%; and `Cc1cc(C)n(C2CCCN(C(=O)CCOc3cccc(F)c3)C2)n1` (stereo unspecified), with -25.9%.
Then `c1cc(CCNc2ccc(CC3CCNC3)cn2)ccn1` (stereo unspecified), with 19.3%; and `COCC1CC2(CCN(c3cc(OC)ncn3)CC2)CN1C(C)C` (stereo unspecified), with 58.4%.
Then `Cc1n[nH]cc1CNC(=O)CCCc1cccs1`, with 54.5%; and `CCNC(=O)N(CCCO)C1CCCc2ccccc21` (stereo unspecified), with 45.7%.
Regarding `CCC(=O)Nc1cc(Br)cn(C)c1=O`, the INHIBITION was 8.92%.
For `Cc1ccccc1C(=O)CN1C(=O)c2ccccc2CS1(=O)=O`, the INHIBITION was 10.1%.
Then `c1cc(C2CCN(c3cnccn3)CC2)ccn1`, with 18.4%; and `COc1cccc(CNCC2CCN(CC(C)O)CC2)c1OC` (stereo unspecified), with 7.85%.
Then `CCS(=O)(=O)N1CCO[C@H]2[C@H](OCCCn3cccn3)CC[C@@H]21`, with -0.182%; and `Cc1c(Br)c(C(F)(F)F)nn1C(C)C(=O)O` (stereo unspecified), with 8.49%; and `CN(Cc1ccccc1)S(=O)(=O)N1C[C@H](C2CC2)[C@@H](N)C1`, with -43.1%.
Take `CN1CCOC(CN(C(=O)CC2CCCC2)c2nccs2)C1` (stereo unspecified): the INHIBITION was found to be 55.5%.
Then `CCC(=O)N1CCOC(c2cc(Nc3nncs3)cc(C)n2)C1` (stereo unspecified), with 41%; and `COCCNC(=O)c1cc(C)nc(C2CCN(C)CC2)n1`, with -22.5%; and `CC(C)Cc1cc(-c2cc(-c3ccc[nH]3)nc(N)c2C#N)n[nH]1`, with 48.8%.
Turning to `Cc1cc(C)nc(N2CCC(c3ccnc(N(C)C)n3)CC2)n1`, the INHIBITION is 75.9%.
Then `CCCc1nc(CN(CC)C(=O)c2ccc(S(C)(=O)=O)cc2)no1`, with 19.8%; and `Cc1nc(C)n(CC2CN(CC(=O)Nc3ccncc3)CCO2)n1` (stereo unspecified), with 64.1%; and `O=C(Cc1cccnc1)N1CCC(c2nnc(-c3ccccn3)o2)CC1`, with 1.5235%.
With `O=C(NCc1csc(Br)c1)N1CCC(O)CC1`, the INHIBITION was -0.822%.
Then `CNC(=O)[C@@H]1[C@H]2CN(Cc3ccccn3)CCN2C[C@H]1c1ccccc1`, with 8.61%.
Then `NS(=O)(=O)c1cc(C(=O)N2CCCC(n3ccnc3)C2)cs1` (stereo unspecified), with 29.4%; and `O=C(O)CNC(=O)Cc1csc(-c2ccccc2F)n1`, with 32.8%; and `CN(CCO)Cc1cc(Cl)ccc1OCC(O)CN1CCCCCC1` (stereo unspecified), with -26.8%.
Then `CC(NS(=O)(=O)CCc1ccccn1)c1ccccc1Br` (stereo unspecified), with -9.35%; and `CN1CCNCC(Cc2cnc3ccccc3c2)C1` (stereo unspecified), with 52.7%; and `CCCc1cc(C(=O)N[C@@H]2CCC[C@@H](N3CCCC3)[C@@H]2O)no1`, with 13.7%.
Take `Cc1ncsc1CCN(C)Cc1ccc(CO)o1`: the INHIBITION came out at 57.6%.
For the compound `CNc1ncc(CN(C)C2CCN(C(C)C)CC2)cn1`, the INHIBITION is recorded as -52.2%.
In the case of `Cc1nc(-c2nc(C(=O)NC3CC3)c3ccccn23)cn1C(C)C`, the INHIBITION is reported as 43%.
On to `CSCc1noc(CNC(=O)C2CCN(C3CCCCC3)CC2)n1`, for which the INHIBITION turned out to be 53.9%.
Regarding `O=C(Cn1ccnc1)N1C[C@@H]2CC[C@H](Oc3ccccc3Cl)[C@@H]2C1`, the INHIBITION was found to be 53.5%.
Then `Cc1nn(C)c(C)c1C(=O)N1CCN(C(=O)CC2CCCCC2)CC1`, with 39.4%; and `CN(C(=O)NC1CC1)C1CCN(c2ccc(Cl)cc2)CC1`, with 13.9%; and `CCN1CC2(CNCCN(C(=O)Nc3ccccc3)C2)CC1=O` (stereo unspecified), with -80%.
With `CCOCC(=O)N1CCC(c2nccn2C)CC1`, the INHIBITION is recorded as 11.8%.
Then `COc1ncc(CN2CCC3(CCCN(CC4CCCCC4)C3)C2)cn1` (stereo unspecified), with 6.94%; and `COCCN1CCCC(c2nccnc2-c2cccc(Cl)c2)C1` (stereo unspecified), with 12.75%; and `CC(C)CCN1Cc2c(C(=O)N3CCCC3)nn(C)c2C1`, with 60%.
For `Clc1cc(N2CCN3CCCCC3C2)nc2[nH]ccc12` (stereo unspecified), the INHIBITION is on record as 72.2%.
Then `COCCN(Cc1nc2c(cnn2C)c(=O)[nH]1)C(C)COC` (stereo unspecified), with -7.35%.
For the compound `Cn1ncc(NCc2cccc(OCC(F)(F)F)c2)c(Cl)c1=O`, the INHIBITION was 99.6%.
Then `Cc1ncoc1C(=O)N1CC[C@@]2(C[C@H](NS(C)(=O)=O)CCO2)C1`, with 35.7%; and `CO[C@H]1CN(S(=O)(=O)c2ccc(F)cc2)C[C@@]12CCCO2`, with -23.4%; and `CCCc1nc(N2Cc3cnn(Cc4ccc(F)cc4)c3C2)no1`, with 26.1%.
Regarding `N#Cc1cccc(NC(=O)CCn2nc(-c3cccs3)oc2=O)c1`, the INHIBITION came to 38.8%.
On to `CC1c2ncc(Cn3cccn3)n2CCN1Cc1ccccn1` (stereo unspecified), for which the INHIBITION worked out at 58.4%.
Then `O=C(NCC1CCC(c2ccnc3ncnn23)CC1)c1ccccn1` (stereo unspecified), with -24.4%; and `Cc1noc([C@@]23CCO[C@@H]2CCN(C(=O)c2ccsc2)C3)n1`, with -15.3%; and `c1cc(CN2CCOCC3(CCN(C4CCOCC4)C3)C2)ccn1` (stereo unspecified), with 52.2%.
As for `CN(Cc1cccs1)c1nc2c(cnn2C(C)(C)C)c(=O)[nH]1`, the INHIBITION amounted to 53.5%.
With `CN(Cc1ccco1)[C@@H]1CN(C(=O)c2ccnnc2)[C@@H]2CCCO[C@H]12`, the INHIBITION is reported as 41.8%.
Turning to `CCn1ncc(S(=O)(=O)NC(C)c2cc(OC)ccc2OC)c1C` (stereo unspecified), the INHIBITION is listed as 32.3%.
Then `CCc1ccc(C(=O)N2CCCC(n3cncn3)C2)o1` (stereo unspecified), with 45.1%; and `Cc1ccc(CN2CCC[C@]3(C(=O)O)CN(c4ncccn4)C[C@@H]3C2)o1`, with 15.9%.
Take `CC(=O)N1CCC(c2ccnc(Nc3cc(C(F)(F)F)ccn3)n2)C1` (stereo unspecified): the INHIBITION is listed as 2.55%.
With `CCc1cnc(N)nc1N[C@@H](C)c1ncccc1C`, the INHIBITION came out at 3.96%.
Then `N#Cc1ccc(F)c(CN2CCc3sccc3C2)c1`, with 41.6%; and `Cc1cnn(-c2cccc(N3CCN(c4cc(C)nc(C)n4)CC3)n2)c1`, with 85.5%.
For `COCCCNCc1cc(O)c2cc(C)cc(C)c2n1`, the INHIBITION is reported as 51.2%.
Consider `O=C(c1ccc(O)cn1)N1CCOC(Cc2cccc(C(F)(F)F)c2)C1` (stereo unspecified), for which the INHIBITION is listed as -9.29%.
Then `CC(C)c1noc(CN2CCC(c3ccnn3CCO)CC2)n1`, with -24.2%; and `CN(Cc1ccncc1)Cc1nccn1Cc1ccccc1`, with -46.4%.
In the case of `CC1CCCN1Cc1ccccc1-c1nc(C(C)(C)C)cc(=O)[nH]1` (stereo unspecified), the INHIBITION stood at 9%.
As to `OCCN(Cc1ccncc1)CC1(c2ccc(Cl)cc2)CCCC1`, the INHIBITION is 18.3%.
Then `CNC(=O)c1ccc(-c2ccc(CNS(=O)(=O)N(C)C)cc2)nc1C`, with 8.12%; and `Cc1nc(CN2CCO[C@@H]3CN(Cc4cccs4)C[C@@H]3C2)cs1`, with 37.3%; and `COCC(C)NC(=O)c1cc(C)n(-c2cccc(OC)c2)c1C` (stereo unspecified), with 35.9%.
Consider `COc1c(CNC2CCc3c(Cl)cccc32)c(C)nn1C` (stereo unspecified), for which the INHIBITION is listed as 36.3%.
With `CCCN1Cc2ccccc2NC(=O)C12CCNC2` (stereo unspecified), the INHIBITION is recorded as 38.3%.
Then `CN1CCN(Cc2cnc3n2CCN(C(=O)c2ccnnc2)C3)CC1`, with 32.2%.
Then `NC(=O)NCC(=O)N1C[C@@H]2CC[C@H]1CN(Cc1cscn1)C2`, with 7.3%; and `Cc1ccc(C(C)N(C)C(=O)c2ccc(=O)n(C)c2)s1` (stereo unspecified), with 37.4%.
Then `COc1cccc(-n2nc(C(C)=O)c(C(C)=O)c2C)c1`, with -17%.
With `CC1(C)CN=C(N2CCN(CCCN3CCOCC3)CC2)S1`, the INHIBITION is 89.6%.
For the compound `CN(Cc1nc(Cc2cccc(C(F)(F)F)c2)no1)C1CCOCC1`, the INHIBITION is on record as 22.1%.
With `Cc1c(C(C)NCC2CCCC2)cnn1-c1ccc(F)cc1F` (stereo unspecified), the INHIBITION came to 62.9%.
Then `Cc1ccc(NC2CCN(C(=O)COC3CCCCC3)CC2)nn1`, with -7.81%; and `Cc1cncc(NC(=O)c2ccc(CN3CCC(CO)CC3)cc2)c1`, with -12.4%.
Then `Cc1nn(C)c2nc(N3CCNC(=O)C3C(C)C)sc12` (stereo unspecified), with -47.5%.
Then `Cc1ccc(C(=O)NCCNc2ncccc2C#N)c(=O)[nH]1`, with -58.7%; and `O=C(O)Cc1cccc(-n2ccnc2-c2ccc(F)c(Cl)c2)c1`, with -10.5%; and `Cn1cc(C(=O)N2CCN(Cc3cscn3)CC2)ccc1=O`, with -8.22%.
Regarding `O=C(C1CCCC1)N1CC2(CCN(C3COC3)CC2)Cc2ccccc21`, the INHIBITION is on record as 53.2%.
Then `COCCCNC(=O)NCc1cccn1Cc1ccccc1C`, with 60.7%.
Then `COC(=O)Cn1c(C)cc(=O)n2nc(-c3cccs3)nc12`, with 29.2%.
